Bioassay records (PubChem BioAssay)
An excerpt weighted towards active compounds, which were near 19% of everything screened.
DT40 TDP1 CPT: DT40-hTDP1 cell growth loss with CPT; chicken DT40 Tdp1-/-;hTDP1 cells + 20 nM CPT, ATP luminescence, 48 h; Potency, µM (series often up to 46.2 µM), for the others: at the top dose activity change, negative = growth inhibition, usual class: inhibitors; actives 12% (n = 420,000); further: nearly all actives have a fitted effect of over 55% in size
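Chicken DT40 Tdp1-/- cells stably complemented with human TDP1 were seeded at 400 cells/well in medium containing 20 nM camptothecin, exposed to pin-transferred compounds, and grown at 37 °C for at least 48 hr. Viability was read as ATP luminescence.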
HT1080NT lethal: kills 2HG-producing HT-1080-NT fibrosarcoma cells | HT-1080-NT fibrosarcoma viability, CellTiter-Glo ATP luminescence, 48 h | Potency, µM (doses to about 46.1 µM), inactives show at the top dose activity, negative = less viability, most hits filed as cytotoxic | actives 1.6% (n = 360,000);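 further: NT is the 2HG producing partner of a matched IDH1 knockdown line; 0% = DMSO-treated cells and -100% = media-only wells without cells; nearly all actives have a fitted effect of over 55% in size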
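Luminescent CellTiter-Glo readout after 48 hours of compound exposure at 37 degrees C defined viability of HT-1080-NT cells. Activity was normalized to DMSO wells and cell-free media wells; concentration-response curves were fitted and assigned curve classes.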
DT40 TDP1 no CPT: qHTS for Inhibitors of human tyrosyl-DNA phosphodiesterase 1 (TDP1): qHTS in cells in absence of CPT; actives 15% (n = 420,000); AID 686978, 2013; DT40 Tdp1-/- hTDP1 cells, no CPT, ATP luminescence, 48 h; Potency, µM (titrated, usually from 46.2 µM), inactives show at the highest dose activity change, negative = growth inhibition, actives largely listed as inhibitors; further: nearly all actives have a fitted effect of over 55% in size
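Seeded 400 DT40-hTDP1 cells/well (vehicle DMSO, no 20 nM CPT); pinned compounds; ≥48 hr at 37 °C; CellTiter-Glo luminescence as viability measure.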
KB-3-1 cytotox: KB-3-1 parental cell cytotoxicity. KB-3-1 viability, CellTiter-Glo ATP luminescence, 72 h. actives 1.4% (n = 400,000). AID 1347075. Potency, µM (doses to about 46.1 µM), usual class: cytotoxic; further: nearly all actives have a fitted effect of over 60% in size
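Screening of KB-3-1 cells (DMEM, 10% FBS, phenol-red free) ran from lowest to highest compound concentration; after 72 h at 37 °C viability was read luminescently and curves fitted.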
HT1080 IDH1KD tx: toxicity to HT-1080 IDH1 knockdown cells (counter line) | HT-1080 IDH1 knockdown viability, ATP luminescence, 48 h | actives 2% (n = 360,000) | Potency, µM (series often up to 46.1 µM), without a hit: at the top dose activity, negative = toxicity, hits mostly cytotoxic;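 further: 0% = DMSO wells and -100% = cell-free medium wells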
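CellTiter-Glo luminescence after 48 h compound exposure at 37 degrees C of IDH1-knockdown HT-1080 cells in 5% FBS RPMI. %Activity scaled between DMSO wells and cell-free media wells, with curves fitted and assigned curve classes.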
KB-V1 cytotox: KB-V1 MDR subline cytotoxicity. KB-V1 MDR cells viability, CellTiter-Glo, 72 h. Potency, µM (titrated, usually from 46.1 µM), actives largely listed as cytotoxic. actives 3.4% (n = 400,000). AID 1347076; further: nearly all actives have a fitted effect of over 60% in size
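Cells of the MDR subline KB-V1 are plated, dosed with compound at multiple concentrations, and incubated 72 h at 37 degrees C; CellTiter-Glo is then added and luminescence read after 10 min.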
* hit, by the source's call; i = inactive; ? = inconclusive; · = no result shown; [ ] = remark or other dose. The call rests on the fitted dose curve; in most records, active means well fitted curve in the direction sought with a large enough effect; inconclusive means small, poorly fitted or top-dose-only effect, or another doubt; inactive means no such curve, though single readings can be large; an effect the other way counts as inactive or inconclusive. Unless noted, on the % scale 0 is the no-effect control and ±100 the full control effect; potency means the concentration at half of the fitted maximal effect.

SMILES | DT40 TDP1 CPT | HT1080NT lethal | DT40 TDP1 no CPT | KB-3-1 cytotox | HT1080 IDH1KD tx | KB-V1 cytotox
CCC(C)(C(=O)NC1CCCCC1)N(Cc1ccco1)C(=O)Cc1cccs1 (configuration not stated) | ? | 7.9% | ? | i | 6.3% | ?
CCc1ccccc1NC(=O)CN(C)C(=O)COC(=O)c1ccco1 | -5.8% | 0.0% | 24.7% | i | -4.2% | i
Cc1ccc(NS(=O)(=O)c2cc(-c3n[nH]c(=O)c4ccccc34)ccc2C)cc1 | 7.31µM* | 18.4µM* | 6.51µM* | 11.6µM* | 14.6µM* | 20.6µM*
Cc1ccc(CNS(=O)(=O)c2ccc3c(c2)CC(C)N3C(=O)C2CCC2)cc1 (configuration not stated) | ? | · | 20.6µM* | i | · | i
CCc1ccccc1OCC(=O)N(CC)CC(=O)NCc1ccc(F)cc1 | -2.3% | -4.0% | ? | i | -1.4% | i
COc1ccc(CN(C)C(=O)c2ccc(NS(=O)(=O)c3ccc(F)cc3)cc2)c(OC)c1 | -24.1% | -4.9% | -0.6% | i | -12.7% | i
Cc1cccc(C)c1NC(=O)C(=O)NCC1CCCN1S(=O)(=O)c1ccccc1 (configuration not stated) | ? | -2.6% | 11.6µM* | i | 3.7% | i
C=CCOc1nc2c(c(=O)n(C)c(=O)n2C)n1C | -9.7% | 23.3% | 9.1% | i | 4.5% | i
CC1(C)[C@H]2CC[C@]1(C)[C@H](O)C2 | 9.9% | · | -8.1% | · | · | ·
N#C/C(=C\c1ccccc1OCc1ccc(C(=O)O)cc1)C(=O)Nc1ccc(O)cc1 | 2.2% | -1.5% | -15.3% | i | 0.0% | i
O=C(CN1CCN(S(=O)(=O)c2ccccc2F)CC1)Nc1ccnn1C1CCCC1 | ? | -0.3% | 20.6µM* | i | 0.8% | i
COc1ccccc1-c1ncn(Cc2cccc(-c3ccccc3)c2)c1-c1cc(C)cc(C)c1 | ? | ? | 14.6µM* | ? | ? | 16.4µM*
COC(=O)C1=C(C)N(Cc2ccccc2)C(=NCCc2c[nH]c3ccccc23)N[C@H]1c1cccc(F)c1 | 5.17µM* | ? | 2.59µM* | ? | -25.2% | ?
O=C(Nc1nnc(-c2ccc3c(c2)CCCC3)o1)c1ccc(Cl)cc1Cl | 13µM* | ? | ? | ? | -29.2% | i
Cc1nn(C)cc1/C=N\NC(=O)c1csc2c1CCCC2 | ? | 10.2% | ? | i | 18.6% | i
Cc1ccc(NC(=O)C2Cc3ccccc3CN2C(=O)c2ccccc2)cc1Cl (configuration not stated) | -29.2% | -19.2% | ? | i | -24.3% | i
COc1cc2c(cc1O)CCN[C@]21CS[C@@H]2c3c(OC(C)=O)c(C)c4c(c3[C@H](COC1=O)N1[C@@H]2[C@H]2c3c(cc(C)c(OC)c3O)C[C@@H]([C@@H]1O)N2C)OCO4 | 0.0043µM* | · | 0.0043µM* | · | · | ·
COc1ccccc1NC(=O)N(Cc1ccco1)Cc1cc2cc(C)cc(C)c2[nH]c1=O | 20.6µM* | ? | 14.6µM* | ? | ? | 18.4µM*
COc1ccc(N2CSC(=S)N(c3ccc(OC)cc3)C2)cc1 | 16.4µM* | -28.7% | 14.6µM* | i | ? | i
O=C(N[C@@H](Cc1ccccc1)C(=O)N1CCN(S(=O)(=O)c2ccc(F)cc2)CC1)c1ccco1 | 14.6µM* | 12.4% | 20.6µM* | i | 9.9% | i
Cc1cccc(N2CCN(C(=O)CCCCCn3c(=S)[nH]c4ccc(N5CCOCC5)cc4c3=O)CC2)c1C | 16.4µM* | 5.6% | 6.51µM* | i | 0.0% | i
CCCCn1c(O)c(N=NC(=O)c2ccco2)c2ccccc21 | ? | -10.8% | 18.4µM* | i | -8.3% | 16.4µM*
CC(C)CCn1c(=O)c2sccc2n2c(CCCC(=O)NC(C)C)nnc12 | -16.0% | · | -7.5% | · | · | ·
O=C1CSc2ccc(S(=O)(=O)NCc3ccc(Cl)cc3)cc2N1 | -22.2% | -10.8% | -8.5% | i | -13.1% | i
C=CCOc1ccc(/C=C(\C#N)C(=O)Nc2ccccn2)cc1 | -3.2% | 0.3% | -10.8% | i | 5.8% | i
SMILES | DT40 TDP1 CPT | HT1080NT lethal | DT40 TDP1 no CPT | KB-3-1 cytotox | HT1080 IDH1KD tx | KB-V1 cytotox
O=C(Cn1ccc2cc(S(=O)(=O)N3CCCCC3)ccc21)NCc1ccccc1Cl | 18.4µM* | · | 20.6µM* | · | · | ·
COc1cc(C(=O)Nc2ccn(C)n2)ccc1OC(F)F | -9.7% | 13.7% | -6.4% | i | 6.8% | i
O=C(NCC1CCCCC1)c1ccc2nc([C@@H]3O[C@H](CO)[C@@H](O)[C@H]3O)[nH]c2c1 | 8.1% | ? | 20.0% | i | ? | i
COc1ccc(C(=O)N2CCN(c3ccccc3OC)CC2)cc1 | -0.6% | -0.6% | -1.3% | i | 4.4% | i
COc1ccccc1NS(=O)(=O)c1cc(NC(=O)c2cccs2)ccc1N1CCOCC1 | 7.31µM* | -15.5% | 2.59µM* | i | -12.7% | i
O=C(c1ccc(NS(=O)(=O)c2ccc3c(c2)OCCO3)cc1)N1CCCCC1 | ? | ? | 20.6µM* | ? | ? | i
CC(C)N1CCC(N2CCN(Cc3ccc(-c4ccccc4Cl)o3)CC2CCO)CC1 (configuration not stated) | ? | ? | ? | i | -13.1% | i
COc1cc2c(cc1OC)CN(C(=O)C(CCSC)NS(=O)(=O)c1ccc(C)cc1)CC2 (configuration not stated) | -15.1% | 0.3% | ? | i | 8.8% | i
CCN(C(=O)COC(=O)c1cccc(S(=O)(=O)N2CCOCC2)c1)C1CCS(=O)(=O)C1 (configuration not stated) | 3.9% | 1.5% | 1.4% | i | 9.7% | i
Clc1ccc(CNc2ncnc3onc(-c4ccc(Cl)cc4)c23)cc1 | ? | · | 18.4µM* | i | · | i
O=C(Nc1ccccc1C(=O)N1CCOCC1)c1cccc(S(=O)(=O)N2CCCC2)c1 | -2.1% | 0.0% | 7.5% | i | -0.3% | 9.2µM*
O=C(Nc1cccc(N2CCC(NCc3cnn(-c4ccccc4)n3)CC2)c1)c1cccnc1 | 14.5%[9.04 µM] | · | ? | · | · | ·
COc1ccccc1N(CC(=O)NCCSCc1ccccc1)S(C)(=O)=O | -23.7% | 2.6% | -22.2% | i | 19.7% | i
O=C(c1ccc(S(=O)(=O)Nc2ccccc2F)cc1)N1CCCC1 | 1.4% | -12.7% | -19.0% | i | -2.8% | i
CC1=NC(Nc2nc(C)c3ccccc3n2)=NC(C)(C)C1 | 20.6µM* | -1.1% | 16.4µM* | ? | 1.5% | ?
COc1ccc(NC(=O)C2(C)CCN2Cc2ccc(C(C)C)cc2)cc1OC (configuration not stated) | 18.4µM* | 16.2% | 23.1µM* | i | -28.8% | i
